About 530 (24%) of roughly 2,200 compounds were called active.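 How the source made its calls: active means inhibition above a set limit at one or more concentrations of the dose series; inactive means inhibition under that limit at every dose.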 The list is a sample of the results. Results with a measured potency or affinity are listed apart.

A short description of the test: nmpC-GFP reporter counter-screen in S. Typhimurium, dose response, counter-screen for PhoP regulon inhibitor project, Salmonella Typhimurium, GFP fluorescence (AID 2401).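 Further: S. typhimurium with Mg-insensitive nmpC-GFP reporter grown at 10 µM Mg2+; drop in reporter fluorescence reflects general culture growth inhibition.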 The note with it: 4 h; series mostly up to 150 µM. A general note: The purpose of a counterscreen is to sort out artefacts and off-target activity.
`c1ccc(Nc2nc3ccccc3[nH]2)nc1`: the call was inactive.
As to `CC(=O)Nc1cccc(-c2csc(Nc3ccccn3)n2)c1`, the call was inactive.
The same measure for `Clc1ccc(Cn2ncc3c(NCc4ccco4)ncnc32)c(Cl)c1`: “inactive”; for `Cc1nc2cc(NC(=O)N3CCN(c4ccccn4)CC3)ccc2o1`: “inactive”.
In the case of `CC(C)N(Cc1nc(-c2ccccc2)no1)C(=O)CN(C)S(=O)(=O)c1ccccc1`, the molecule was called inactive.
On to `COc1ccccc1NCCC(=O)OCC(=O)NC1CCCCCC1`, for which the molecule was called inactive.
As for `Cc1ccc(NC(=O)CO/N=C(\N)c2nonc2N)cc1`, the result was inactive.
Consider `O=c1cc(CSc2nc(NCc3ccccc3)c3ccccc3n2)nc2ccc(Cl)cn12`, for which the molecule was called inactive.
The same measure for `N/C(=N\OC(=O)N1c2ccccc2Sc2ccccc21)c1ccccc1`: “inactive”; for `Cc1cc(C)cc(OC(=O)CS(=O)c2ccc(C(F)(F)F)cc2[N+](=O)[O-])c1` (centres undefined): “inactive”; for `CCCOc1ccc(/C=N/O)cc1`: “inactive”.
The same measure for `C=C(C)C1Cc2cc3ccc(=O)oc3cc2O1` (centres undefined): “inactive”.
`CCOc1cc(C2Nc3cccc4cccc(c34)N2)ccc1O`: the outcome was inactive.
The same measure for `COC(=O)CCC(=O)Nc1ccc(OC)cc1`: “inactive”.
Then `CC(=O)N/N=C/c1ccc(OCCOc2ccc(Br)cc2)cc1`, with “inactive”.
For `COc1cccc(-n2c(SCc3cc(=O)oc4cc(O)c(O)cc34)nc3ccccc3c2=O)c1`, the call was inactive.
The same measure for `O=C(Cn1cnc2scc(-c3ccccc3)c2c1=O)N1CCOCC1`: “inactive”; for `COc1ccccc1Nc1nc(-c2c(C)[nH]c3ccccc23)cs1`: “inactive”.
For the molecule `N#Cc1c(N)n[nH]c1-c1cc2c([nH]1)CCCC2`, the result was inactive.
In the case of `Cc1ccc(CNC(=O)Nc2cccs2)cc1`, the molecule was classed as inactive.
Turning to `CCc1cccc2c(C#N)cn(CC(=O)NCCOC)c12`, the call was inactive.
The same measure for `Cc1nc(N2CCN(Cc3ccccc3)CC2)nc2c1C(=O)CC(C)C2` (centres undefined): “inactive”.
The same measure for `O=C(OCCN1C(=O)c2ccccc2C1=O)c1ccc(S(=O)(=O)N2CCCCCC2)cc1`: “inactive”; for `Cc1cc(C)n(-c2ccc(C(=O)OCC(=O)Nc3ccc([N+](=O)[O-])cc3)cc2)n1`: “inactive”.
The same measure for `COc1ccc(/C=C2\CN(Cc3ccccc3)C/C(=C\c3ccc(OC)cc3)C2=O)cc1`: “inactive”; for `N/C(=N\OC(=O)Nc1ccc(Cl)cc1)c1ncc(C(F)(F)F)cc1Cl`: “inactive”; for `COc1cccc(C=NCC(C)N=Cc2cccc(OC)c2O)c1O` (centres undefined): “inactive”.
In the case of `Cn1c(CO)cnc1SCc1ccc([N+](=O)[O-])cc1`, the molecule was classed as inactive.
Then `Cc1nn(-c2ccccc2)c2sc(-c3n[nH]c(=S)o3)cc12`, with “inactive”; and `COc1ccc(C(=O)NC(=S)NCc2ccc(-c3nc4ccccc4o3)cc2)cc1OC`, with “inactive”; and `O=C1NC(c2ccc3c(c2)OCO3)Oc2ccccc21` (centres undefined), with “inactive”.
Then `O=C(O)CCC(=O)NCC1OCCc2ccccc21` (centres undefined), with “inactive”; and `C=CCNc1nnc(Cl)c2ccccc12`, with “inactive”; and `CCCCCCCCOC(=O)C1=C(C)Nc2nnnn2C1c1cccs1` (centres undefined), with “inactive”.
Then `CCOC(=O)c1c(/N=C/c2ccc(O)cc2O)sc2c1CCC2`, with “inactive”; and `O=C(c1ccc(Cl)cc1Cl)C1(n2cncn2)Oc2ccccc2C1O` (centres undefined), with “inactive”; and `O=C(CCN1CCN(c2ccc(F)cc2)CC1)Nc1ccccc1F`, with “inactive”.
As for `Cc1sc(NC(=O)c2ccco2)c(CN2CCN(c3ccc(F)cc3)CC2)c1C`, the molecule was classed as inactive.
Then `CCOC(=O)c1cc2sc(C)cc2n1CC(=O)NCc1ccc(F)cc1`, with “inactive”; and `CC(C(=O)Nc1cc([N+](=O)[O-])ccc1Cl)N1CCN(c2ccccc2O)CC1` (centres undefined), with “inactive”; and `CC(C)NC(=O)/C(=N\O)c1ccccc1`, with “inactive”.
With `CCOC(=O)C(/C=C(\C#N)C(=O)OCC)=C(/N)N1CCN(c2c(C)cccc2C)CC1`, the result was inactive.
Then `O=[N+]([O-])c1ccc(NCCCNS(=O)(=O)c2ccccc2)c(Cl)c1`, with “inactive”; and `O=S(=O)(Nc1cc(Sc2ncn[nH]2)c(O)c2ccccc12)c1ccccc1`, with “inactive”; and `Nc1c(-c2ccccc2)cnn1-c1cccc([N+](=O)[O-])c1`, with “inactive”.
`CCC(Sc1ncccc1C(=O)OC(C)C)C(=O)N1CCOCC1` (centres undefined): the outcome was inactive.
The same measure for `Cc1ccc(C)n1-c1cc(S(=O)(=O)N2CCOCC2)ccc1N1CCCC1`: “inactive”; for `Cc1cc(Nc2ccccc2F)n2ncnc2n1`: “inactive”.
Then `N#Cc1ccc(CSc2nnc(-c3ccncc3)n2CCc2ccccc2)cc1`, with “inactive”; and `C/C(=N\NC(=O)c1ccccc1)c1ccc2c(c1)OCO2`, with “inactive”; and `O=C(NN=C1CCN(Cc2ccccc2)CC1)c1cc2ccccc2cc1O`, with “inactive”.
In the case of `CN(C(=S)Nc1ccc(Oc2ccccc2)cc1)c1ccc(O)cc1`, the outcome was inactive.
The same measure for `CC(C)Cn1c(-c2ccccc2)nc2ccccc2c1=O`: “inactive”; for `COC(=O)c1c(C(=O)OC)c(-c2cccc(C)c2)n2c1CS(=O)(=O)C2`: “inactive”; for `NC(=NCCc1c[nH]c2ccccc12)NC(=O)c1ccc(F)cc1`: “inactive”.
Take `CC1CCN(c2ccc(NC(=S)NC(=O)c3ccc(-c4cccc([N+](=O)[O-])c4)o3)cc2)CC1`: the result was inactive.
The same measure for `CCOc1ccc(-c2noc(CCCC(N)=O)n2)cc1OC`: “inactive”; for `O=C(CNC(=O)c1ccco1)OCC(=O)c1ccc2c(c1)CCCC2`: “inactive”.
The same measure for `C/C(=N\n1nnnc1Nc1ccccc1)c1ccc(N)cc1`: “inactive”; for `COc1ccc(NC(=O)CSc2nc(C)cs2)cc1OC`: “inactive”; for `c1ccc(CCNc2nc3ccccc3s2)cc1`: “inactive”.
Turning to `Cc1cc(NC(=O)c2cnn3cccnc23)no1`, the call was inactive.
Regarding `COc1ccc(-c2ccc(-c3noc(-c4cccs4)n3)c(OC)n2)cc1`, the outcome was inactive.
Then `COc1ccc(NC(C)C(=O)Nc2ccc(C(C)(C)C)cc2)cc1Cl` (centres undefined), with “inactive”.
For `CC1CCCCN1CCNS(=O)(=O)c1ccc2c(c1)oc(=O)n2C` (centres undefined), the result was inactive.
With `Cc1ccccc1-n1nnnc1Sc1nnnn1-c1ccccc1`, the outcome was inactive.
The same measure for `C=CCn1c(SCc2c(C(=O)OC)sc(N)c2C(=O)OC)nnc1-c1ccc(Cl)cc1`: “inactive”.
Take `CSCCC(NC(=O)c1cccc(C)c1)C(=O)OCC(=O)NC(=O)c1cccn1C` (centres undefined): the molecule was called inactive.
`COc1ccc(-c2cc(C(=O)O)[nH]n2)cc1OC`: the result was inactive.
Turning to `O=C(O)CCc1nn2c3ccccc3n(CC(=O)c3ccccc3)c2nc1=O`, the molecule was called inactive.
In the case of `COc1ccccc1/C=C1\CCCC2=C1Nc1nnnn1C2c1ccccc1OC` (centres undefined), the molecule was called inactive.
For `CCN(CC(=O)N1CCN(Cc2ccccc2)CC1)S(=O)(=O)c1ccc(F)cc1`, the result was inactive.
Then `S=C(Nc1cccc(Cl)c1)Nc1cccc2cnccc12`, with “inactive”; and `S=C(NCc1cccnc1)Nc1ccc(Cl)cc1`, with “inactive”.
Then `CSC(=NS(=O)(=O)c1ccccc1)SC`, with “inactive”; and `CCN(CC)c1ccc(/C=C(\C#N)C(=O)NCc2ccco2)cc1`, with “inactive”.
As for `CCOC(=O)C1=C(C)NC(=O)NC1c1c(OCC(=O)N2CCCCC2)ccc2ccccc12` (centres undefined), the result was inactive.
Regarding `O=C(NCCSCc1ccccc1)c1ccc(F)cc1`, the molecule was classed as inactive.
Then `CCOc1ccc(-c2nnc(NC(=O)CCCOc3cccc(C)c3)o2)cc1`, with “inactive”; and `COc1ccc(Br)cc1C(=O)NCc1cccnc1`, with “inactive”; and `C=CCNc1sc(C(=O)c2ccc(C)cc2)c(N)c1C#N`, with “inactive”.
The same measure for `Cc1ccc(C(=O)NCC(=O)OCC(=O)N2CCCc3ccccc32)cc1`: “inactive”; for `CCC(OC(=O)C(NC(=O)c1ccccc1)c1ccccc1)C(=O)Nc1cc(C)on1` (centres undefined): “inactive”; for `COc1ccc(-c2nnc(SCC(=O)NCc3ccco3)o2)cc1`: “inactive”.
Consider `CCn1c(SCC(=O)N2CCCCC2)nc(O)cc1=O`, for which the call was inactive.
For the molecule `CC(=O)N1C(=O)C2(C(C#N)=C(N)Oc3c2c(C)nn3-c2ccccc2)c2ccccc21` (centres undefined), the outcome was inactive.
As to `Oc1ccc(N2CCN(Cc3ccc(OCCCN4CCCCC4)cc3)CC2)cc1`, the molecule was called inactive.
Take `O=C(COC(=O)/C=C/c1ccco1)Nc1cccc([N+](=O)[O-])c1`: the call was inactive.
As for `CCc1c(C)c2cc(Cl)c(O)c(CN(C)C)c2oc1=O`, the call was inactive.
With `Cc1[nH]c2ccccc2c1/C=N/Nc1ccc(F)cc1F`, the molecule was classed as inactive.
Turning to `COc1ccc(-c2[nH]ncc2/C=C(\C#N)C(=O)NC2CC2)cc1`, the molecule was classed as inactive.
The same measure for `N#Cc1nc(Cc2cccc3ccccc23)oc1NCCCN1CCOCC1`: “inactive”.
Regarding `CCCSc1ncc(Cl)c(C(=O)Nc2ccc(S(=O)(=O)N3CC(C)OC(C)C3)cc2)n1` (centres undefined), the call was inactive.
As for `CCn1nc(C(=O)NCc2ccco2)c(Cl)c1Cl`, the molecule was called inactive.
On to `CCN(CC)Cc1c[nH]c2c(C(=O)OC)cccc12`, for which the call was inactive.
Then `Cc1ccccc1Cn1nc(C)c(NC(=O)c2noc3c2CCc2ccccc2-3)c1C`, with “inactive”; and `c1nc(N2CCC3(CC2)OCCO3)c2c3c(sc2n1)CCCC3`, with “inactive”.
Then `COc1ccccc1Nc1nc(NCc2ccco2)c2ccccc2n1`, with “inactive”.
Then `COCCSc1ccccc1C(=O)NCC1CCCO1` (centres undefined), with “inactive”.
As to `CCCOc1ccc(C2NC(=S)NC(c3ccccc3)=C2C(=O)Nc2ccc(C)cc2)cc1OC` (centres undefined), the result was inactive.
Take `N#Cc1nc(-c2cccs2)oc1NCCCN1CCOCC1`: the result was inactive.
Turning to `COc1ccc(C)cc1NC(=O)C(Sc1nnc(-c2ccncc2)n1-c1ccc(Cl)cc1)c1ccccc1` (centres undefined), the result was inactive.
On to `COc1ccc(OC)c(/C=N/NC(=O)Cc2nc3ccccc3[nH]2)c1`, for which the call was inactive.
On to `Cc1ccc(/C=N/NC(=O)Cn2cnc3ccccc32)o1`, for which the call was inactive.
Then `C=CCn1c(SCCOc2ccc(OC)cc2)nnc1C(C)NC(=O)c1ccc(OC)cc1` (centres undefined), with “inactive”; and `O=C(CSCc1nc2ccccc2[nH]1)Nc1ccc2ccccc2c1`, with “inactive”.
For `CC(Cl)C(=O)NNc1cccc(Cl)n1` (centres undefined), the molecule was classed as inactive.
The same measure for `O=S(=O)(c1ccc2c(c1)OCCO2)N1CCN(c2cccc(Cl)c2)CC1`: “inactive”.
For `O=C(CSc1ncn[nH]1)Nc1cccc2ccccc12`, the outcome was inactive.
The same measure for `COc1ccc(Oc2ccccc2/C=N/O)cc1`: “inactive”; for `CCCNC(=O)CN(C1CCCCC1)S(C)(=O)=O`: “inactive”; for `Cc1nnc(SC(C)C(=O)Nc2ccc(S(=O)(=O)N3CCCCCC3)cc2)s1` (centres undefined): “inactive”.
As for `O=S(=O)(/N=C(/Nc1cccc2ccccc12)c1ccccc1)c1cccs1`, the call was inactive.
Then `COc1ccc(-c2ccccc2)cc1NCc1ccccc1C`, with “inactive”.

These data come from PubChem BioAssay AID2401 (Southern Research Specialized Biocontainment Screening …, 2010).
